In the OligoGym collection:
Further: reference of the scale not given here.

What follows are sequences tested against APLNR (assay: pooled miR-30 sensor sort-seq; sequence = guide strand). Conditions: shRNA.
Sequence TAGCGGTCGAAGCTGAGGCCGG has a sensor-assay potency score (higher = more potent) of -1.22. Work on TTCTCGTGCATCTGTTCTCCAC yielded a sensor-assay potency score (higher = more potent) of -0.937. TATAAGTACAACACACACAGAC gave a sensor-assay potency score (higher = more potent) of 0.501. Work on TTCACTTTCATAGTCCTCCAAG yielded a sensor-assay potency score (higher = more potent) of -0.567. In the case of TATCTGCTGACACACAGCCCAC, the sensor-assay potency score (higher = more potent) is reported as -1.74. TGTACTCACACTCAGACTGGTT showed a sensor-assay potency score (higher = more potent) of -1.04. Sequence AAACACGGTCCAGAGCACCAGA has a sensor-assay potency score (higher = more potent) of -0.76. AGTCTGTGTACTCACACTCAGA showed a sensor-assay potency score (higher = more potent) of -2.07.

Each sequence was assayed against APOA1 in the same assay as above. Conditions: shRNA.
Sequence TCGCGCAGCTTGCTGAAGGTGG has a sensor-assay potency score (higher = more potent) of -0.684. TTGCAGCTCGTGCAGCTTCTGG was tested, and the sensor-assay potency score (higher = more potent) was -1.14. In the case of TTAGGTTTAGCTGTTTTCCCAA, the sensor-assay potency score (higher = more potent) is reported as 0.243. With TTTGAGCACATCCACGTACACA the sensor-assay potency score (higher = more potent) was -1.01. TTCTTCTGGAAGTCGTCCAGGT gave a sensor-assay potency score (higher = more potent) of -0.431. In the case of TAGGTTTAGCTGTTTTCCCAAG, the sensor-assay potency score (higher = more potent) is reported as -1.2. Work on TTGAGCACATCCACGTACACAG yielded a sensor-assay potency score (higher = more potent) of -0.115. TTGGAGCTCTGCGCGCAGCGGC was tested, and the sensor-assay potency score (higher = more potent) was -1.17. In the case of TTAGCTGTTTTCCCAAGGCGGA, the sensor-assay potency score (higher = more potent) is reported as -1.3. TAGCTGTTTTCCCAAGGCGGAG was tested, and the sensor-assay potency score (higher = more potent) was -1.51. Sequence TGTCTTTGAGCACATCCACGTA has a sensor-assay potency score (higher = more potent) of -1.2. TGGGACACATAGTCTCTGCCGC gave a sensor-assay potency score (higher = more potent) of -0.692. TCAGCTTCTCTTGCAGCTCGTG showed a sensor-assay potency score (higher = more potent) of -1.07. With TTGGCCTTCTCGCTGAGCGTGC the sensor-assay potency score (higher = more potent) was -0.4. In the case of TTTAGCTGTTTTCCCAAGGCGG, the sensor-assay potency score (higher = more potent) is reported as -0.584. Work on AACTGGGACACATAGTCTCTGC yielded a sensor-assay potency score (higher = more potent) of -0.955. With TTGTCAAGGAGCTTTAGGTTTA the sensor-assay potency score (higher = more potent) was -0.808. Sequence TAGAGCTCCATCTCCTCCTGCC has a sensor-assay potency score (higher = more potent) of 0.375. TCTTGCTGCCAGAAATGCCGAG was tested, and the sensor-assay potency score (higher = more potent) was -0.701. For TACTCGGCCAGTCTGGCGCCGC, the sensor-assay potency score (higher = more potent) was -0.96. With TTCTCTTGCAGCTCGTGCAGCT the sensor-assay potency score (higher = more potent) was -0.213.

The sequences below were run against APOA4 in the same assay as above. Conditions: shRNA.
With TTCTTCATCTGGAAGGTCAGGC the sensor-assay potency score (higher = more potent) was 0.31. TCTTCTGCAGGTCACCTGCGTA was tested, and the sensor-assay potency score (higher = more potent) was -1.37. Work on TCGGCGTTCTTCTTCATCTGGA yielded a sensor-assay potency score (higher = more potent) of -0.527. TGAAGTAGTCCCACATCACCGT gave a sensor-assay potency score (higher = more potent) of -0.0577. With TTGAGCTCCTCCACGTTCTGGT the sensor-assay potency score (higher = more potent) was 0.494. Sequence TTTCTGGAGATGTTCCACGGCC has a sensor-assay potency score (higher = more potent) of -0.87. Sequence TCGATCTTGGCCTTGAGCTCGT has a sensor-assay potency score (higher = more potent) of -0.264. Work on TTCTTCTGCAGGTCACCTGCGT yielded a sensor-assay potency score (higher = more potent) of -0.176. With TCCACGTTCTGGTCGATCTTGG the sensor-assay potency score (higher = more potent) was -1.41. TCTTTCTCCTTGAAGGTGCTGA was tested, and the sensor-assay potency score (higher = more potent) was 0.0406. Work on TTCTGGTCGATCTTGGCCTTGA yielded a sensor-assay potency score (higher = more potent) of -0.621.
